In all, about 5,500 compounds went through this assay and about 2,000 (36%) were called active. Inconclusive results (about 18%) are left out. No stated cut-off is given here; in the data, active means normalized growth mostly below about 0.91 (no sharp cut-off); inconclusive means no clear call, values can overlap the other calls; inactive means mostly above about 0.92. Some of the results follow.
Test: chemical genetic growth profiling, strain panel (AID 1159580);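 further: tested at 20 µM; growth read once vehicle control cultures reached saturation at 30 °C; 1 = growth at the plate median or of vehicle wells; lower values mean less growth of the strain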
Details: growth OD

Measured: normalized growth

COc1ccc(-c2cc(=O)c3c(O)cc(O[C@@H]4O[C@H](CO[C@H]5O[C@H](C)[C@@H](O)[C@H](O)[C@@H]5O)[C@@H](O)[C@H](O)[C@H]4O)cc3o2)cc1O
inactive: S. cerevisiae deletion strains, locus YKL009W, strain mrt4, active compounds read low 0.981 | S. cerevisiae deletion strains, locus YKL068W, active compounds read low 0.973 | S. cerevisiae deletion strains, locus YKL085W, strain MDH1 (second series), active compounds read low 0.991 | S. cerevisiae deletion strains, locus YKL085W, strain MDH1, active compounds read low 0.991 | S. cerevisiae deletion strains, locus YKL160W, strain elf1, active compounds read low 1 | S. cerevisiae deletion strains, locus YKL190W, strain CNB1, active compounds read low 0.994 | S. cerevisiae deletion strains, locus YKR001C, strain vps1, active compounds read low 1.02 | S. cerevisiae deletion strains, locus YKR026C, strain gcn3, active compounds read low 1.01 | S. cerevisiae deletion strains, locus YKR091W, strain srl3, active compounds read low 1.02 | S. cerevisiae deletion strains, locus YLL001W, strain dnm1, active compounds read low 1 | S. cerevisiae deletion strains, locus YLL026W, active compounds read low 1.01 | S. cerevisiae deletion strains, locus YLL041C, strain sdh2, active compounds read low 1.01 | S. cerevisiae deletion strains, locus YLR027C, strain aat2, active compounds read low 1.01 | S. cerevisiae deletion strains, locus YLR039C, strain RIC1, active compounds read low 0.954 | S. cerevisiae deletion strains, locus YLR058C, strain SHM2, active compounds read low 0.986 | S. cerevisiae deletion strains, locus YLR102C, strain apc9, active compounds read low 0.996 | S. cerevisiae deletion strains, locus YLR113W, strain HOG1, active compounds read low 1.03 | S. cerevisiae deletion strains, locus YLR221C, strain rsa3, active compounds read low 1.01 | S. cerevisiae deletion strains, locus YLR258W, strain gsy2, active compounds read low 1.03 | S. cerevisiae deletion strains, locus YLR262C, strain YPT6 (second series), active compounds read low 1.03 | S. cerevisiae deletion strains, locus YLR262C, strain YPT6, active compounds read low 0.949 | S. cerevisiae deletion strains, locus YLR268W, strain sec22, active compounds read low 1 | S. cerevisiae deletion strains, locus YLR320W, strain mms22, active compounds read low 1.03 | S. cerevisiae deletion strains, locus YLR330W, strain CHS5, active compounds read low 0.981 | S. cerevisiae deletion strains, locus YLR342W, strain FKS1 (second series), active compounds read low 1.01 | S. cerevisiae deletion strains, locus YLR342W, strain FKS1, active compounds read low 1.03 | S. cerevisiae deletion strains, locus YLR357W, strain rsc2, active compounds read low 1.03 | S. cerevisiae deletion strains, locus YLR370C, strain arc18, active compounds read low 1.01 | S. cerevisiae deletion strains, locus YLR371W, strain rom2, active compounds read low 0.999 | S. cerevisiae deletion strains, locus YLR384C, strain iki3, active compounds read low 1.03 | S. cerevisiae deletion strains, locus YLR418C, strain cdc73, active compounds read low 0.979 | S. cerevisiae deletion strains, locus YML016C, strain PPZ1, active compounds read low 0.994 | S. cerevisiae deletion strains, locus YML032C, strain rad52, active compounds read low 1.02 | S. cerevisiae deletion strains, locus YML120C, strain ndi1, active compounds read low 1.01 | S. cerevisiae deletion strains, locus YML124C, strain tub3, active compounds read low 1 | S. cerevisiae deletion strains, locus YMR058W, strain fet3, active compounds read low 1.01 | S. cerevisiae deletion strains, locus YMR078C, strain ctf18, active compounds read low 0.993 | S. cerevisiae deletion strains, locus YMR125W, strain sto1, active compounds read low 1.03 | S. cerevisiae deletion strains, locus YMR129W, active compounds read low 1 | S. cerevisiae deletion strains, locus YMR205C, strain PFK2, active compounds read low 1.03 | S. cerevisiae deletion strains, locus YMR223W, strain ubp8, active compounds read low 0.989 | S. cerevisiae deletion strains, locus YMR231W, strain pep5, active compounds read low 1.02 | S. cerevisiae deletion strains, locus YMR307W, strain GAS1, active compounds read low 1.07 | S. cerevisiae deletion strains, locus YNL067W, strain RPL9B, active compounds read low 1.04 | S. cerevisiae deletion strains, locus YNL071W, strain lat1, active compounds read low 1.03 | S. cerevisiae deletion strains, locus YNL128W, strain TEP1, active compounds read low 1.01 | S. cerevisiae deletion strains, locus YNL183C, strain NPR1, active compounds read low 0.989 | S. cerevisiae deletion strains, locus YNL209W, strain ssb2, active compounds read low 1.01 | S. cerevisiae deletion strains, locus YNL233W, strain BNI4, active compounds read low 1.01 | S. cerevisiae deletion strains, locus YNL248C, strain rpa49, active compounds read low 1 | S. cerevisiae deletion strains, locus YNL250W, strain rad50, active compounds read low 1 | S. cerevisiae deletion strains, locus YNL271C, strain bni1, active compounds read low 0.999 | S. cerevisiae deletion strains, locus YNL298W, strain CLA4, active compounds read low 0.985 | S. cerevisiae deletion strains, locus YNL307C, strain MCK1, active compounds read low 1 | S. cerevisiae deletion strains, locus YNL322C, strain KRE1 (second series), active compounds read low 1.02 | S. cerevisiae deletion strains, locus YNL322C, strain KRE1, active compounds read low 1 | S. cerevisiae deletion strains, locus YNR049C, strain mso1, active compounds read low 1.01 | S. cerevisiae deletion strains, locus YNR052C, strain pop2, active compounds read low 1 | S. cerevisiae deletion strains, locus YOL006C, strain TOP1, active compounds read low 1.08 | S. cerevisiae deletion strains, locus YOL012C, strain htz1 1.47 | S. cerevisiae deletion strains, locus YOL147C, strain pex11, active compounds read low 0.974 | S. cerevisiae deletion strains, locus YOR001W, strain rrp6, active compounds read low 1.03 | S. cerevisiae deletion strains, locus YOR061W, strain CKA2, active compounds read low 0.993 | S. cerevisiae deletion strains, locus YOR069W, strain VPS5, active compounds read low 0.987 | S. cerevisiae deletion strains, locus YOR070C, strain gyp1, active compounds read low 1.02 | S. cerevisiae deletion strains, locus YOR080W, strain dia2, active compounds read low 1.03 | S. cerevisiae deletion strains, locus YOR083W, strain WHI5, active compounds read low 0.992 | S. cerevisiae deletion strains, locus YOR106W, strain vam3, active compounds read low 0.983 | S. cerevisiae deletion strains, locus YOR136W, strain idh2, active compounds read low 1.01 | S. cerevisiae deletion strains, locus YOR144C, strain elg1, active compounds read low 1 | S. cerevisiae deletion strains, locus YOR184W, strain ser1, active compounds read low 1.01 | S. cerevisiae deletion strains, locus YOR231W, strain MKK1, active compounds read low 1 | S. cerevisiae deletion strains, locus YOR265W, strain rbl2, active compounds read low 1.02 | S. cerevisiae deletion strains, locus YOR270C, strain vph1, active compounds read low 0.983 | S. cerevisiae deletion strains, locus YOR290C, strain snf2, active compounds read low 1.02 | S. cerevisiae deletion strains, locus YOR316C, strain cot1, active compounds read low 0.997 | S. cerevisiae deletion strains, locus YPL051W, strain arl3, active compounds read low 1.01 | S. cerevisiae deletion strains, locus YPL055C, strain LGE1, active compounds read low 1.07 | S. cerevisiae deletion strains, locus YPL078C, strain atp4, active compounds read low 0.998 | S. cerevisiae deletion strains, locus YPL106C, strain sse1, active compounds read low 1.05 | S. cerevisiae deletion strains, locus YPL240C, strain hsp82, active compounds read low 1.03 | S. cerevisiae deletion strains, locus YPL241C, strain CIN2, active compounds read low 0.986 | S. cerevisiae deletion strains, locus YPL256C, strain CLN2, active compounds read low 0.987 | S. cerevisiae deletion strains, locus YPR119W, strain clb2, active compounds read low 1 | S. cerevisiae deletion strains, locus YPR141C, strain kar3, active compounds read low 0.972 | S. cerevisiae deletion strains, locus YPR163C, strain tif3, active compounds read low 0.992 | S. cerevisiae deletion strains, locus YPR167C, strain met16, active compounds read low 1.01 | S. cerevisiae deletion strains, strain wtn01, active compounds read low 0.997 | S. cerevisiae strains, strain wild type, active compounds read low 1
